Screens deposited in PubChem by National Center for Advancing Translational Sciences (NCATS).
Sampled rows, rich in hits. Any-hit rate of the full collection: about 7.6%.
RORg inh: qHTS for inhibitors of ROR gamma transcriptional activity. AID 2551, 2010. Potency, µM (highest dose often 53.6 µM), without a hit: at the top dose activity change, negative = inhibition, hits mostly inhibitors. 310,000 tested, 5.4% active. Drosophila S2 Gal4-RORgamma UAS-luciferase reporter, 20 h. Nuclear receptor ROR-gamma (Mus musculus), P51450; further: potency means the concentration at half of the fitted maximal effect; on the % scale 0 is the no-effect control and ±100 the full control effect; nearly all actives have a fitted effect of over 60% in size
Target sequence (P51450 whole entry, looked up, the tested form may be a part): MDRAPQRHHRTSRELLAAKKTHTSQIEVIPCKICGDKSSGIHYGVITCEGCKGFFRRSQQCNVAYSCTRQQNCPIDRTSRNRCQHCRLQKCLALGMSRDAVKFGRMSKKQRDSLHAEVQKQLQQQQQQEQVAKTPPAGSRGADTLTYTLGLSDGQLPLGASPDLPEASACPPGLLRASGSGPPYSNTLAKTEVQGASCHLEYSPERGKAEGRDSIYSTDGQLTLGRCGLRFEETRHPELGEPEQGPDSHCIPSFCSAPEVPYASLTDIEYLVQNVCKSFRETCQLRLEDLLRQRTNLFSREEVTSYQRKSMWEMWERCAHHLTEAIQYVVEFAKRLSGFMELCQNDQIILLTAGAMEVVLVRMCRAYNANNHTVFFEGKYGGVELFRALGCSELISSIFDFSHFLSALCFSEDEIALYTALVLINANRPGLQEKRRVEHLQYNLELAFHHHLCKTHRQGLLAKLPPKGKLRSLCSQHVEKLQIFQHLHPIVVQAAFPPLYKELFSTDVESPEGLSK
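Schneider cells (Drosophila), stable Gal4 DBD–ROR gamma + UAS-luc; 1 hr cmpd preincubation; Cu2+ induction 700 uM final; 20 hr ambient; luminescence.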
Giardia kill: Small Molecules that selectively kill Giardia lamblia: qHTS | 340,000 tested, 0.15% active | Giardia lamblia trophozoite viability | activity change, % at 7.66 µM, hits read low; in the data active means activity change below about -80%; inconclusive means between about -30% and that limit;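 further: parasites exposed to compound for two days anaerobically before the ATP read; on the % scale 0 is the no-effect control and ±100 the full control effect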
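Media and compound were dispensed first, then trophozoites at 100 cells/well; plates sat 48 hrs at 37 deg C without oxygen before ATP luminescence reagent was added and read after 15-30 min at room temperature.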
BRCA1 expr up: qHTS Assay to Identify Small Molecule Activators of BRCA1 Expression | Potency, µM (doses to about 46.1 µM), for the others: top-dose activation, most hits filed as activators | 380,000 tested, 1.1% active | MCF7-BRCA1-FFLuc reporter, luminescence, 48 h; response scale: scaled: vehicle 0%, 10 µM genistein 100% | AID 624202, 2012; further: potency means the concentration at half of the fitted maximal effect; nearly all actives have a fitted effect of over 80% in size
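Compounds are tested at multiple concentrations on MCF7 BRCA1-luciferase reporter cells seeded at 2000 per well; after 48 h, a single luminescence end-point is taken and curves fitted to the normalized data.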
Gal4-VP16 FLuc: VP16 counterscreen qHTS for inhibitors of ROR gamma transcriptional activity; Drosophila S2 Gal4-VP16 UAS-luciferase, luminescence, 20 h; Potency, µM (titrated, usually from 53.6 µM), without a hit: at the highest dose activity, negative = inhibition, hits mostly inhibitors; 310,000 tested, 3.5% active;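 further: Gal4-VP16 expression switched on by copper sulfate through the metallothionein promoter; potency means the concentration at half of the fitted maximal effect; on the % scale 0 is the no-effect control and ±100 the full control effect; nearly all actives have a fitted effect of over 50% in size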
ELG1 repair inh: qHTS screen for small molecules that inhibit ELG1-dependent DNA repair in human embryonic kidney (HEK293T) cells expressing luciferase-tagged ELG1; Potency, µM (series often up to 46.1 µM), without a hit: at the top dose activity change, negative = inhibition, most hits filed as inhibitors; 330,000 tested, 2.3% active; HEK293T ELG1-luciferase reporter, luminescence, 16 h; DNA damage induced by 5-fluorouridine; further: potency means the concentration at half of the fitted maximal effect; on the % scale 0 is the no-effect control and ±100 the full control effect; nearly all actives have a fitted effect of over 55% in size
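Reporter activity after DNA damage by 5-fluorouridine is monitored. Compound-treated cells incubate 16 hr at 37 °C, then ONE-Glo is added for 30 min before luminescence reading.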
p53 reactivation: qHTS assay for re-activators of p53 using a Luc reporter | H1299 p53-A138V BP100-luciferase reporter, luminescence, 24 h | Potency, µM (series often up to 92.2 µM), for the others: top-dose activity change, positive = activation, hits mostly activators | 320,000 tested, 0.063% active | AID 504706, 2011; further: potency means the concentration at half of the fitted maximal effect; % of control where 0% means no effect; nearly all actives have a fitted effect of over 45% in size
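p53-null H1299 cells stably carrying temperature-sensitive p53-A138V and a BP100-luciferase reporter were pinned with compounds (4-point, 1:5 series) and held 24 hrs at 37 deg C. Luminescence was read 10 min after detection reagent.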
* = called active by the depositor; u = inconclusive; x = no result shown. Unless noted, the call rests on the fitted dose curve; in most records, active means well fitted curve in the direction sought with a large enough effect; inconclusive means small, poorly fitted or top-dose-only effect, or another doubt; inactive means no such curve, though single readings can be large; an effect the other way counts as inactive or inconclusive.

SMILES	RORg inh	Giardia kill	BRCA1 expr up	Gal4-VP16 FLuc	ELG1 repair inh	p53 reactivation
O=C(CCN1CCN(S(=O)(=O)c2cccc([N+](=O)[O-])c2)CC1)Nc1ccccc1F	0%	17	11%	-9%	8%	22%
NC(=O)CSc1nc2cc([N+](=O)[O-])ccc2n1-c1cccc(C(F)(F)F)c1	u	57	-19%	-6%	3%	-1%
Cc1ccc(/C=N/n2c(C3CCCCC3)n[nH]c2=S)o1	11µM*	-22	-15%	u	7%	7%
Clc1ccccc1OCCn1cnc2ccccc21	8%	5	u	6%	u	17%
Brc1ccc(-c2cnc3n2CCCC3)cc1	u	24	11%	u	3%	1%
COc1ccc(OC)c(NC(=S)NN2CCN(C)CC2)c1	-6%	-10	0%	6%	u	-7%
COCCn1c(=O)[nH]c2cc(C(=O)NCCN3CCN(c4cccc(Cl)c4)CC3)ccc2c1=O	-1%	-10	-58%	-5%	21µM*	-8%
Oc1cccc(Nc2nc(NCC3CCCO3)c3ccccc3n2)c1 (configuration not stated)	3%	-3	-19%	u	21µM*	u
O=C(CCc1ccccc1)N1N=C(c2ccncc2)CC1(O)C(F)(F)F (configuration not stated)	-3%	6	-12%	1%	16%	-3%
Oc1ccccc1-c1n[nH]c(=S)n1Cc1ccccc1	11µM*	3	-27%	-28%	-5%	5%
O=c1c2cc(F)ccc2[nH]c(=S)n1CCCN1CCOCC1	11µM*	-5	1%	u	8%	-20%
COc1ccc(C)cc1-n1nnnc1SCn1nnc2ccccc2c1=O	19%	-12	-66%	-18%	5.8µM*	2%
CC12CC3CC(C)(C1)CC(C(=O)N1CCCC1)(C3)C2	-18%	-3	2%	-3%	-5%	-25%
C1=Cc2ccccc2/C1=C\c1ccc(/C=C2\C=Cc3ccccc32)cc1	x	x	1%	x	x	x
CC(C)CCNC(=O)C(=O)Nc1ccccc1	-30%	2	8.9µM*	-16%	u	25%
N/C(=N\OC(=O)c1cccc(Cl)c1)c1ccccn1	u	-13	-27%	u	u	x
CCc1ccc(OCCCC(=O)Nc2nnc(C3CCCO3)s2)cc1 (configuration not stated)	10%	-8	-6%	-2%	-7%	5%
COC(=O)N/N=C\c1ccc(OC(=O)c2ccco2)cc1	11%	-8	8%	8%	u	1%
Cc1cc2nnc(SCC(=O)Nc3cc(S(=O)(=O)N4CCOCC4)ccc3Cl)n2c2ccccc12	44%	-5	-25%	1%	18µM*	-6%
O=C(NNC(=O)c1cccc2ccccc12)c1ccc(Cl)cc1Cl	x	-7	13µM*	x	x	x
COc1ccccc1/C=C/C(=O)c1ccccc1	u	-29	3%	0%	u	32µM*
Cc1nc2ccccn2c1C(=O)NC1CCCc2ccccc21 (configuration not stated)	u	3	-52%	13µM*	u	0%
Cc1ccccc1C(=O)NNC(=S)NC(=O)c1cccs1	7.9µM*	-7	-42%	13µM*	-11%	u
CC1(C)C2CC[C@]3(C)C(CC=C4[C@@H]5C[C@](C)(CO)CC[C@]5(C(=O)O)CC[C@]43C)[C@@]2(C)CC[C@@H]1O (some centres not stated)	x	7	-10%	x	x	x
COc1ccc(NC(=O)c2cc3c(s2)CCC(C)C3)cc1S(=O)(=O)N1CCOCC1 (configuration not stated)	u	-11	-68%	-1%	23µM*	1%
CC(C)(C)C(=O)/C=C1\SCC(=O)N1CC(=O)N1CCN(c2ccccc2)CC1	x	u	2%	x	u	-2%
CC1CCCCC1NC(=O)CCCCCn1c(=S)[nH]c2ccsc2c1=O (configuration not stated)	11µM*	5	-22%	u	-6%	-9%
